m5-HT2A agonist – mouse HTR2A agonism via beta-arrestin recruitment; CHO-K1 mHTR2A beta-arrestin complementation, luminescence; percent of 30 µM serotonin response; activation, % at 7.6 µM; 0.66% of 360,000 active;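 active means activation above a run cutoff, the mean activation of all tested compounds plus 3 SD, cut at about 14% in these data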;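 further: 0% = plate median of compound wells and 100% = 30 µM serotonin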
B2AR ag – activates human beta-2 adrenergic receptor causing internalization. P07550. Am2.2-beta2AR cells, FAP receptor internalization, flow cytometry. response, % (concentration not given with the values). 0.43% of 340,000 active. AID 504454;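 active means response above a set limit, near 3 SD of response in nonfluorescent compounds, cut at about 42% in these data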
Granule exo inh – blocks lytic granule exocytosis. AID 651702. inhibition, % at 10 µM. 0.66% of 360,000 active. TALL-104 LAMP-1 surface exposure, flow cytometry; cells stimulated with thapsigargin and PMA;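 active means inhibition above about 55%, limit read from the data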
ABHD5-PLIN5 inh – blocks binding of human ABHD5 to perilipin-5 | 0.78% of 360,000 active | inhibition, % at 4 µM | Split G. princeps luciferase complementation, luminescence, 4 h | Q00G26+Q8WTS1;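 active means inhibition above the mean inhibition across every tested compound plus 3 SD, cut at about 22% in these data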;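 further: 0% = DMSO only wells and the 100% control is not disclosed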
NTR1 ag – NTR1 (human) agonism. NTR1-U2OS beta-arrestin-GFP spot imaging, agonist mode. activation, % at 20 µM. 0.17% of 330,000 active. AID 493036;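 active means activation at or above 40% of the spot to cytoplasm intensity ratio, with at least 20 cells analyzed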;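 further: 0% = DMSO without peptide and 100% = 100 nM NTR1 peptide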
Target sequence (P30989 whole entry, looked up): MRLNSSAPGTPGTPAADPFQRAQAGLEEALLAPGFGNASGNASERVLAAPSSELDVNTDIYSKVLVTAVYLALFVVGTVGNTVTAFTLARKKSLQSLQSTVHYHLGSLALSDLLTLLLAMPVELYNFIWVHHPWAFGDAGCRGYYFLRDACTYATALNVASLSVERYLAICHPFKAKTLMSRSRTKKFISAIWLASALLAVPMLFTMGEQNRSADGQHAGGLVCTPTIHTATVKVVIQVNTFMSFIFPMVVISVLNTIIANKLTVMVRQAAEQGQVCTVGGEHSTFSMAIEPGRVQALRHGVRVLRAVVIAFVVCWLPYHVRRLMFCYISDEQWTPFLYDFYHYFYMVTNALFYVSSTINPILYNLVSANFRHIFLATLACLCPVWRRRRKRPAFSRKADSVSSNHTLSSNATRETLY
* hit, by the source's call; · = not tested or not shown. An excerpt weighted towards active compounds, which were near 2.3% of everything screened.

SMILES	m5-HT2A agonist	B2AR ag	Granule exo inh	ABHD5-PLIN5 inh	NTR1 ag
Cc1ccc(S(=O)(=O)NC(C(=O)N2CCN(S(=O)(=O)c3cccc(F)c3)CC2)C(C)C)cc1 (stereo not drawn)	-10.6	10.7	-8.5	0.7	-1.0
C1=C(c2ccccc2)CCN(c2ncnc3nc[nH]c23)C1	-4.3	-13.9	14.3	0.5	-2.1
Cc1c(Cl)cccc1NC(=S)NCCc1ccc(F)cc1	-1.4	7.9	83.8*	-12.2	1.0
CCOC(=O)N1CCC2(CC1)C(C(=O)C13CC4CC(CC(C4)C1)C3)C2(C#N)C#N (stereo not drawn)	-0.9	4.0	71.3*	-5.2	2.4
FC(F)(F)c1cccc(NC(=S)N2CCN(c3cccc(C(F)(F)F)c3)CC2)c1	15.1*	5.9	-1.9	-10.7	13.3
COc1ccccc1-c1cc(NC(C)=O)c2ncc(-c3cccc(C(C)=O)c3)n2c1	-5.5	·	11.3	5.6	·
CC(C)(C)C(C(=O)NCc1ccccc1)N1CCN(C(=O)C2CCCO2)CC1 (stereo not drawn)	-3.4	·	10.0	1.5	·
CC(/C=C/c1ccccc1)=N/NC(=O)CNC(=O)c1ccccc1F	1.8	1.4	3.2	4.0	2.2
Oc1ccc(C[C@H]2CNC(=S)N2C[C@H]2CCCN2C[C@H](Cc2ccccc2)N2C[C@H](Cc3ccc(O)cc3)N(CC3CCCCCC3)C2=S)cc1	-2.8	·	8.8	4.0	·
CN(C)Cc1c(C(=O)N/N=C/c2ccccc2OCc2c(F)cccc2Cl)nnn1-c1nonc1N	-7.8	8.2	94.8*	-2.6	15.4
COc1ccc(CNC(=O)N2CCN(C(=O)c3ccccc3)CC2)cc1	8.0	-7.0	-4.0	6.5	1.1
NC(N)=N/N=C/c1ccc(OCc2ccccc2)c(OCc2ccccc2)c1	-6.7	30.3	-19.5	-41.4	11.6
C=CCN1C(=O)/C(=C/c2ccc(-c3ccc(F)cc3)o2)SC1=S	-1.1	-143.5	93.2*	-1.4	2.3
CCOc1ccc2c(ccc(/C=C/c3cc(C)c4cccnc4c3O)[n+]2C)c1	-5.6	105.7*	-1.9	25.6*	·
COc1ccc(-c2cc(C(=O)N3CCCCC3)no2)cc1OC	0.7	-3.1	-3.6	-0.1	4.5
C=CCNc1nnc(SC2CC(=O)N(c3ccc(OCCC)cc3)C2=O)s1 (stereo not drawn)	-2.0	7.2	66.5*	10.1	0.1
Cc1ccc(-c2csc(NC(=O)C[n+]3cc(-c4ccccc4)n4c3CCC4)n2)cc1	14.4	-5.5	-2.9	14.4	2.3
CCCCNc1c(CCc2ccccc2)nc2nc(C)cc(C)n12	-3.7	·	1.1	-3.3	·
O=C(Nc1nc(-c2ccco2)c(-c2ccco2)s1)c1c(F)cccc1Cl	-8.3	-2.9	-0.2	33.4*	4.8
CCOC(=O)C1CCCN(C(=S)Nc2cc(C)cc(C)c2)C1 (stereo not drawn)	11.4	1.5	-1.3	6.3	-1.8
COc1ccc2cc(CN(Cc3ccco3)C(c3nnnn3C3CCCCC3)C(C)C)c(=O)[nH]c2c1 (stereo not drawn)	7.8	16.3	5.0	22.5*	2.3
O=C(Nc1ccc2c(c1)oc1ccccc12)c1ccncc1	-4.9	37.7	1.0	22.2*	-0.9
O=c1c2c3c(sc2ncn1/N=C/c1ccc([N+](=O)[O-])o1)CCCC3	-4.7	31.9	83.3*	4.9	23.8
CC1(C)CC(=O)C2=C(C1)N=C1c3ccccc3C(=O)C1C2c1ccc(Cl)cc1 (stereo not drawn)	-7.7	8.7	34.2	22.1*	7.2
CC(C)(C)c1ccc(/C=C(\c2nc3ccccc3[nH]2)S(=O)(=O)c2ccccc2)cc1	-5.9	21.1	11.3	42.7*	38.6
SMILES	m5-HT2A agonist	B2AR ag	Granule exo inh	ABHD5-PLIN5 inh	NTR1 ag
O=C1C=CC(=C(c2ccc(O)cc2)c2ccc(O)cc2)C=C1	-8.1	-2.8	3.0	78.1*	4.3
CN(C)CCCN(C(=O)/C=C/c1cccs1)c1nc2c(F)cccc2s1	0.6	37.9	56.8*	16.6	·
COc1cc2ccccc2nn1	4.6	-3.8	-4.5	1.7	-0.5
CCn1ccnc1CN(C)Cc1cn[nH]c1-c1ccc(OC)c(F)c1	4.4	-0.1	-1.9	-2.0	-2.2
O=C(CCl)Nc1cccc(S(=O)(=O)NC2=NCCCCC2)c1	3.4	2.2	22.4	23.1*	-1.4
O=C(NCC1CCCO1)c1cc(S(=O)(=O)N2CCOCC2)ccc1Cl (stereo not drawn)	-9.1	1.7	11.5	7.5	-0.7
COc1ccccc1/C=C/C=C(\C#N)C(=O)NC(C)c1ccccc1 (stereo not drawn)	-6.5	5.6	76.9*	13.6	1.7
Cn1cnc(S(=O)(=O)N2CCCC(c3cc(C(=O)Nc4ccc(F)c(Cl)c4)no3)C2)c1 (stereo not drawn)	-0.7	·	2.5	-4.8	·
O=C(/C(=C/c1cccnc1)n1ccnc1)c1ccc(Cl)cc1Cl	-0.7	9.3	95.6*	6.5	0.0
CCOc1ccccc1NC(=O)COC(=O)c1c[nH]c2ccccc12	-0.8	7.4	-1.0	-11.9	0.7
N#CC1=C(SCC(=O)Nc2cccc3cccnc23)NC(=O)C(C#N)C12CCCCC2 (stereo not drawn)	16.2*	7.2	1.4	-3.9	4.5
O=[N+]([O-])c1cc([N+](=O)[O-])c(Oc2c(F)cccc2F)cc1NN1CCCCC1	2.5	2.2	77.8*	6.3	0.0
Clc1ccc(N=c2ssnc2Cl)nc1	-0.4	13.7	87.1*	-13.6	17.6
N#CC1=C(S)N=C(N)C(c2nc(-c3ccccc3)cs2)C12CCCCC2 (stereo not drawn)	12.9	14.4	-1.1	20.7	-0.4
CCOC(=O)C1=C(C)Nc2ccccc2N/C1=N\S(=O)(=O)c1cc(C(=O)O)ccc1Cl	4.1	-0.6	-0.4	4.0	-1.8
CCOc1cc(/C=N/N=C(N)N)ccc1OCc1ccc(Cl)cc1	-5.7	45.8*	23.3	4.7	·
CCOC(=O)c1c(NC(=O)c2cccs2)sc2c1CC(C)(C)OC2	-5.2	3.6	66.7*	-2.2	12.0
CCOC(=O)c1cc2c(=O)n3cccc(C)c3nc2n(Cc2ccco2)c1=NC(=O)c1ccccc1	-3.0	16.5	17.3	22.3*	13.4
COC(=O)[C@]1(C)N[C@H](CN(C)C(=O)Nc2ccccc2)[C@@H]2C(=O)N(Cc3ccccc3)C(=O)[C@@H]21	7.0	-8.8	2.5	7.2	-1.2
Cc1oc(C(C)(C)C)cc1C(=O)Nc1cccc(/C=C\C(=O)O)c1	1.6	-24.4	-2.0	22.7*	-1.3
O=C(NCc1cccs1)C1CCCN1C(=O)Nc1ccc(F)cc1 (stereo not drawn)	-0.9	-2.4	-1.4	-0.1	-0.1
Cc1ccc(Sc2ccc(/C=N/O)cc2[N+](=O)[O-])cc1	-3.6	58.2*	-0.3	4.7	6.5
CN(C)CCCN(C(=O)c1cc2cc([N+](=O)[O-])ccc2s1)c1nc2cc3c(cc2s1)OCCO3	-10.1	34.7	75.8*	10.0	26.3
CCN(CC)C(=O)C1=C(C)N(Cc2ccc(OC)cc2)C(=O)C(CC(=O)NCCc2ccccn2)C1 (stereo not drawn)	-3.7	·	-5.4	6.1	·
COc1cccc(N=Cc2nc(-c3ccccc3)oc2OC(C)=O)c1	1.4	-5.3	63.8*	-1.4	3.0
Cc1cccc(/C(N)=N/OC(=O)CCCc2ccccc2)c1	-0.3	0.7	-5.2	-5.7	0.6
O=C(Cn1ncc(Cl)c(Cl)c1=O)N1CCc2ccccc21	-7.9	54.1*	0.0	5.5	·
CCN(CC)S(=O)(=O)c1ccc2[nH]c(=O)cc(C(=O)NCc3ccccc3)c2c1	9.6	0.3	-22.0	6.1	3.3
O=S(=O)(NC1CC(NS(=O)(=O)OCC(Cl)(Cl)Cl)C2CCCCC12)OCC(Cl)(Cl)Cl (stereo not drawn)	15.4*	4.0	-5.5	-9.6	10.2
